Results: PubChem BioAssay (NCI)
This is part of a sample that, as a whole, favours compounds with a hit. Of some 83,000 tested, about 20% had one in any assay.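 Results are percent growth after 48 hours of single-concentration exposure. 100 means growth as in untreated cells, lower positive values show inhibition; negative values down to -100 show cell death.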 Unmarked numbers belong to inactive results. Calls of active or inactive are those of the source. The calls were made as follows: active = growth percent below 10; inactive = the rest.

Tests used:
Experiment in all cases: NCI-60 one-dose screen, 48 h (100 = growth as untreated, 0 = no growth, -100 = all killed)
Conditions in all cases: 10 µM unless noted
NCI-H23 lung = system: NCI-H23 lung
HOP-62 NSCLC = system: HOP-62 NSCLC
NCI-H460 lung = system: NCI-H460 lung
HOP-92 NSCLC = system: HOP-92 NSCLC
NCI-H522 lung = system: NCI-H522 lung
A549/ATCC NSCLC = system: A549/ATCC NSCLC
786-0 renal = system: 786-0 renal
COLO 205 colon = system: COLO 205 colon
DU-145 prostate = system: DU-145 prostate
K-562 leukemia = system: K-562 leukemia
MALME-3M melanoma = system: MALME-3M melanoma
MDA-MB-231 breast = system: MDA-MB-231 breast
RXF 393 renal = system: RXF 393 renal
SF-268 CNS = system: SF-268 CNS
SF-295 CNS = system: SF-295 CNS
SF-539 CNS = system: SF-539 CNS
UACC-257 melanoma = system: UACC-257 melanoma
M14 melanoma = system: M14 melanoma
HCT-15 colon = system: HCT-15 colon

SMILES | growth (NCI-H23 lung) | growth (HOP-62 NSCLC) | growth (NCI-H460 lung) | growth (HOP-92 NSCLC) | growth (NCI-H522 lung) | growth (A549/ATCC NSCLC) | growth (786-0 renal) | growth (COLO 205 colon) | growth (DU-145 prostate) | growth (K-562 leukemia) | growth (MALME-3M melanoma) | growth (MDA-MB-231 breast) | growth (RXF 393 renal) | growth (SF-268 CNS) | growth (SF-295 CNS) | growth (SF-539 CNS) | growth (UACC-257 melanoma) | growth (M14 melanoma) | growth (HCT-15 colon)
CN1C(=O)N(C)C2C1NN=c1s/c(=C\c3ccc(Cl)cc3Cl)c(=O)n12 (stereo unspecified) | 29% | 54.3% | 3.01% (active) | 97.6% | 17.5% | 25.1% | 24% | 1.82% (active) | 5.98% (active) | 7.76% (active) | 62.4% | 30.4% | 16.2% | 31.6% | 17.4% | 1.09% (active) | 75.8% | 7.37% (active) | 15.8%
CCOC(=O)C1=C(C)c2ccc(OC)c(OC)c2C1 | 91.8% | 88.5% | 118% | 79.2% | 78.6% | 87% | 81.4% | 113% | 115% | 102% | 123% | 117% | 93.8% | 108% | 99.5% | 91.9% | 98.4% | 126% | 97.3%
COC(=O)c1ccc(NC(=O)CSc2nc3ccccc3c(=O)n2-c2ccccc2)cc1 | 95.4% | 106% | 99.2% | 79.7% | 80.6% | 88.8% | 100% | 120% | 108% | 95.1% | 109% | 95.7% | 111% | 92% | 102% | 100% | 90.4% | 105% | 105%
C=C(C)CCC(C)N1CCC(N2CCC(C(=O)NCCc3ccccc3)CC2)CC1 (stereo unspecified) | 62.4% | 79% | 40.4% | 71% | 43.2% | 43.4% | 70.2% | 25.4% | 62.2% | 17% | 57.3% | 69.7% | 47.5% | 57.8% | 79.5% | 69% | 72.6% | 58% | 39.2%
COc1ccc(C(=O)C2CC2c2ccc(Cl)cc2)cc1 (stereo unspecified) | 95.1% | 115% | 94.2% | 92.7% | 68.2% | 82.8% | 89% | 106% | 97.5% | 76.1% | 94.8% | 86.4% | 95.5% | 78.8% | 141% | 98.6% | 94.2% | 92% | 97.9%
NC(CCl)=NCCC[C@H](N)C(=O)O | 98.3% | 126% | 101% | 98.3% | 95.4% | 97.8% | 106% | 104% | 111% | 111% | 146% | 95.8% | 100% | 108% | 81.1% | 103% | 87.6% | 88.9% | 93.7%
O=C(Nc1ccc(Cl)cc1F)c1cc(F)ccc1O | 1.46% (active) | -0.133% (active) | 4.1% (active) | -7.2% (active) | -25.1% (active) | 7.57% (active) | 3.03% (active) | -1.76% (active) | 16.3% | 5.39% (active) | -21.5% (active) | -18.1% (active) | 9.69% (active) | 13.4% | -56.2% (active) | 4.32% (active) | -17.3% (active) | 2.92% (active) | 3.11% (active)
O=C(Nc1ccc(Cl)cc1)N1CCN(c2ccc3nncn3n2)CC1 | 77.2% | -11.4% (active) | -27.3% (active) | -21.8% (active) | -45.1% (active) | -12% (active) | -85.9% (active) | -81.2% (active) | 36% | -61.1% (active) | -86.8% (active) | -55.5% (active) | -81.2% (active) | -48.1% (active) | -87.2% (active) | -86.7% (active) | -68.9% (active) | -87.1% (active) | 0.448% (active)
S=C1CCCC(=S)N1 | 101% | 88% | 106% | 105% | 96.6% | 98.3% | 107% | 115% | 111% | 104% | 106% | 113% | 104% | 99.1% | 104% | 100% | 94.6% | 105% | 101%
CCCCCCn1c(=N)n(CC(O)COc2cccc(C)c2)c2ccccc21 (stereo unspecified) | 11% | -74.6% (active) | -68.1% (active) | -6.11% (active) | -74.5% (active) | -32.3% (active) | -86.5% (active) | -94.4% (active) | -22.4% (active) | -2.58% (active) | -90.9% (active) | -70.7% (active) | -95.1% (active) | -14.2% (active) | -85.7% (active) | -86.4% (active) | -87.8% (active) | -75.2% (active) | -18.8% (active)
CCOC(=O)c1sc(-c2ccc(OS(=O)(=O)c3cccs3)c(C=O)c2)nc1C | 11.4% | 22.5% | 3.56% (active) | 11.9% | -2.27% (active) | 32.5% | 5.71% (active) | 79.6% | 8.94% (active) | 4.3% (active) | -5.26% (active) | -16.8% (active) | 19% | 9.2% (active) | -8.21% (active) | -26.2% (active) | 32.1% | -17.6% (active) | 1.42% (active)
Cc1cccc(NC(=O)c2sc3nc4c(cc3c2N)CCCC4)c1C | 30.2% | 26.4% | 6.76% (active) | 49.6% | -6.44% (active) | 26.3% | 34% | -38% (active) | 19.6% | – | 45.7% | 38.6% | – | 34.9% | 6.95% (active) | -12.2% (active) | 66.3% | 4.97% (active) | 16.2%
COc1ccc(/C=C2\N=C(c3ccccc3)N(c3ccc(-c4nc5ccc(C)cc5s4)cc3)C2=O)cc1 | 87.1% | 99.2% | 89.6% | 82.4% | 67.1% | 70% | 91% | 97.1% | 77.9% | 82.4% | 94.6% | – | 99% | 61.1% | 75.5% | 93.3% | 111% | 98.9% | 82.1%
COc1ccc(Nc2nc(N/N=C/c3ccc(O)cc3)nc(Nc3ccc([N+](=O)[O-])cc3)n2)cc1 | 103% | 107% | 107% | 109% | 95.3% | 104% | 105% | 111% | – | 103% | 114% | 109% | 121% | 128% | 89.2% | 110% | 99.9% | 108% | 107%
OC(CNC1CCCCC1)Cn1c2ccc(I)cc2c2cc(I)ccc21 (stereo unspecified) | 76.6% | 74.4% | 70.1% | -0.53% (active) | 67.5% | 75% | 77.7% | 104% | 101% | 54.4% | 68.9% | 56.3% | 78.3% | 91.8% | 47.2% | 77.5% | 84.8% | 68.7% | 65.7%
CN=c1ccc2nc3ccc(N)cc3sc-2c1 | 13.3% | 29% | 27.6% | 53.5% | 10.5% | 9.37% (active) | 48.8% | 1.63% (active) | 75.3% | 20.7% | -22.9% (active) | 7.68% (active) | 49.9% | 16.1% | -43.1% (active) | 12% | -19.3% (active) | 9.39% (active) | 30.3%
Cc1ccc(F)cc1NC(=O)c1cc(Cl)ccc1Nc1ccccc1 | 60.1% | 83.9% | 40.2% | 75.9% | 47.7% | 42.3% | 68.1% | 16% | 69.6% | 22.3% | 83% | 69.7% | 68.3% | 55% | 13.7% | 62.5% | 65.7% | 45.1% | 38.4%
CC(=O)c1ccc(NC(=O)Nc2ccc(S(=O)(=O)Nc3ccc(Cl)nn3)cc2)cc1 | 96.4% | 95.9% | 109% | 106% | 96.9% | 103% | 108% | – | 110% | 103% | 100% | 96.7% | 117% | 99.2% | 103% | 97.6% | 99.4% | 111% | 107%
CC(C)C[C@H](C(=O)N[C@@H](C)C(N)=O)N1CC=CCN(O)S1(=O)=O | 110% [5 µM] | 102% [5 µM] | 112% [5 µM] | 116% [5 µM] | 91.7% [5 µM] | 102% [5 µM] | 105% [5 µM] | 105% [5 µM] | 128% [5 µM] | 117% [5 µM] | 148% [5 µM] | 98.3% [5 µM] | 119% [5 µM] | 108% [5 µM] | 128% [5 µM] | 104% [5 µM] | 85.6% [5 µM] | 108% [5 µM] | 102% [5 µM]
COc1cc(OC)cc(N2C(=O)N(Cc3ccc(C(C)(C)C)cc3)c3ccccc3S2(=O)=O)c1 | 82.8% | 95.2% | 93.9% | 56.1% | 76.9% | 93.3% | 73.7% | 83.6% | 96.2% | 33.3% | 64% | 77.4% | 60.2% | 89% | – | 87.2% | 105% | 85.2% | 67.9%
Cc1cc(OC(=O)c2ccc([N+](=O)[O-])cc2)nc2[nH]c(=O)sc12 | 103% | 111% | 105% | 105% | 96.8% | 103% | 104% | 116% | 111% | 102% | 107% | 103% | 108% | 97.5% | 103% | 98.5% | 104% | 102% | 103%
COc1ccccc1C(=O)/C=C/c1ccccc1 | 83.4% | 86.9% | 66.4% | 80.6% | 81.8% | 76.1% | 101% | 117% | 32.1% | 23.1% | 99.1% | 97.6% | – | 80% | 89.9% | 91.6% | 92.6% | 103% | 53.3%
